In PubChem BioAssay (NCI) one finds growth data, which are given here for eight compounds.

Compounds without any hit were thinned out: in the full panel of roughly 83,000, 20% have a hit.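 Plates (96-well) were seeded with cells, treated with compound at one concentration, and incubated for 48 hours before percent growth was determined.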 A number with no mark means an inactive call. Activity calls are given as the source filed them. How the source made its calls: active means growth percent below 10; inactive means the rest.

What all share (test): NCI-60 one-dose screen, 48 h (100 = growth as untreated, 0 = no growth, -100 = all killed)
What all share (settings): 10 µM unless noted

Test [1] deals with SK-MEL-2 melanoma.
Test [2] deals with EKVX NSCLC.
In test [3] the test system is SN12C renal.
In test [4] the test system is UO-31 renal.
Test [5] deals with TK-10 renal.
In test [6] the test system is ACHN renal.
For test [7], the system named is CAKI-1 renal.
Test [8] deals with A498 renal.
For test [9], the system named is CCRF-CEM leukemia.
Test [10] has as its system MOLT-4 leukemia.
The subject of test [11] is SR leukemia.
Test [12] deals with RPMI-8226 leukemia.
The test system of test [13] is OVCAR-8 ovarian.
The subject of test [14] is OVCAR-5 ovarian.
Test [15] concerns OVCAR-4 ovarian.
Test [16] concerns SK-OV-3 ovarian.
For test [17], the system named is IGROV1 ovarian.
Test [18] concerns OVCAR-3 ovarian.
The subject of test [19] is HS 578T breast.
Test [20] relates to NCI/ADR-RES ovarian.

Turning to `CCN1C(=O)N(CC)C2C1NN=c1s/c(=C\c3ccc([N+](=O)[O-])cc3)c(=O)n12` (stereo not given), the growth was 70.4% in [1]; 52.3% in [2]; 29.6% in test [3]; 37.5% in [4]; 69.1% in test [5]; 41.9% in test [6]. Further, the growth in test [7] was 37.1%; in [8], 18.6%; in test [9], 11.2%; in test [10], 15.8%; in test [11] it was 19.9%; in [12] it was 24.3%. In addition, the growth in [13] is 15.3%; in test [14], 35%; in test [15], 47.7%; in test [16], 42.8%; in test [17] it was 22.6%; in [18], 7.68% (active). The growth was 17.1% in [19] and 9.89% (active) in test [20].
For the compound `CC/C(=C(/c1ccc(Cl)cc1)c1ccc(OCCN2CCCCCC2)cc1)c1ccccc1`, the growth in test [1] is 98.7%; in [2] it was 85%; in test [3], 77%; in test [4] it was 61.8%; in test [5], 102%; in test [6], 103%. Also, the growth in test [7] is 85.1%; in test [8], 80.2%; in test [9] it was 44.3%; in test [10] it was 68.8%; in test [11], 6.94% (active); in test [12] it was 48.9%. The growth in test [13] is 84.8%; in test [14], 85.2%; in test [15] it was 79.6%; in test [16], 114%; in test [17] it was 97.3%; in [18], 93.9%. Besides, the growth in [19] was 89.7%; in test [20], 90.8%.
Take `Nc1n[nH]c2cccc(C#Cc3cccc(C(=O)Nc4ccc(Cl)c(C(F)(F)F)c4)c3)c12`: the growth in [1] is 39.2%; in test [2], 74.2%; in [3], 51.7%; in test [4], 29.6%; in [5] it was 91.5%; in [6], 59.1%. Further, the growth in [7] is 94.5%; in test [8], 35.6%; in [9] it was 35.8%; in [10], 31.2%; in test [11] it was 56%; in test [12], 53.1%. For the same compound, the growth in [13] was 65.8%; in test [14] it was 43.4%; in test [15] it was 56.2%; in test [16], 106%; in test [17] it was 35.8%; in test [18], 81.6%. Also, the results for the growth in test [19] and in [20] were 53.3% and 62.2%, respectively.
In the case of `O=C(OCC(O)(CO)C(=O)NC12CC3CC(CC(C3)C1)C2)c1ccc(Cl)cc1` (stereo not given), the growth in [1] is 86.3%; in [2] it was 103%; in test [3], 100%; in test [4], 82.6%; in test [5], 85.3%; in test [6] it was 102%. The growth in test [7] was 99%; in [8], 102%; in test [9], 87.8%; in test [10], 83.8%; in test [11] it was 86%; in test [12] it was 105%. The growth in [13] was 92.2%; in test [14], 100%; in test [15], 107%; in [16], 99.7%; in test [17], 110%; in test [18], 101%. For the same compound, the growth in test [19] is 88.5%; in [20] it was 98.6%.
As to `CNC(=O)c1cc(Oc2ccc3nc(NC(=O)Nc4ccc(F)cc4F)sc3c2)ccn1`, the growth in test [1] was 74.7%; in test [2], 89.8%; in test [3], 69.2%; in [4], 91.4%; in [5], 93.5%; in test [6], 60.6%. Moreover, the growth is 88.4% in test [7]; 10.9% in test [8]; 89.7% in test [9]; 82.4% in [10]; 80.4% in test [11]; 72.9% in test [12]. Moreover, the growth in test [13] was 45.1%; in test [14], 95.2%; in test [15] it was 34.2%; in [16], 76.3%; in test [17], 84.2%; in [18] it was 74.7%. Moreover, the growth in test [19] was 44.5%; in test [20], 45.5%.
`Cc1ccc(Nc2nc(N)nc(N)c2N=O)cc1Cl`: the growth in test [1] is 85.8%; in test [2], 81.5%; in test [3], 90%; in test [4], 56.5%; in [5] it was 96.2%; in test [6], 72.2%. For the same compound, the growth in test [7] was 82.2%; in [8] it was 119%; in test [9], 89.8%; in [10] it was 68.7%; in test [11] it was 72.5%; in [12], 78.3%. Moreover, the growth in test [13] is 95.8%; in [14] it was 93.9%; in [15] it was 76.9%; in test [16], 96.6%; in test [17], 37.7%; in test [18], 68.3%. The growth in test [19] is 75.2%; in [20], 79.3%.
`C=CC(=O)NCc1cccc(Nc2ncc(Br)c(NCCCNC(=O)C3CCC3)n2)c1`: the growth in test [1] is -50% (active); in test [2], -27.1% (active); in [3] it was 1.99% (active); in test [4], -9.45% (active); in [5] it was -17.4% (active); in test [6], 7.42% (active). The growth was -25.3% (active) in [7]; -59.5% (active) in test [8]; 1.57% (active) in test [9]; -5.38% (active) in test [10]; 2.53% (active) in test [11]; -14.7% (active) in test [12]. The growth in test [13] is 5.56% (active); in test [14], 10.2%; in [15], -2% (active); in [16], -42% (active); in test [17] it was 1.89% (active); in test [18], -33.4% (active). Also, the values for the growth in test [19] and in test [20] were -14.1% (active) and 35.8%, respectively.
Regarding `CCN1CCN(C(=O)[C@]23CC[C@@H](C)[C@H](C)[C@@H]2C2=CC[C@@H]4[C@@]5(C)C/C(=C/c6ccncc6)C(=O)C(C)(C)[C@@H]5CC[C@@]4(C)[C@]2(C)CC3)CC1`, the growth in [1] is 33.5%; in test [2], 43.7%; in test [3] it was 28.1%; in test [4], 9.04% (active); in test [5] it was 38.7%; in [6], 15.2%. The growth in [7] is 43.6%; in [8], -10.5% (active); in [9] it was 5.24% (active); in test [10], 0.087% (active); in [11] it was -12.8% (active); in test [12], -29.5% (active). For the same compound, the growth in test [13] is 37.4%; in test [14], 34.2%; in [15], 29.8%; in [16], 70.2%; in test [17], 29.8%; in test [18], 11.2%. Moreover, the growth in test [19] was 7.21% (active); in test [20] it was 27.4%.
